Inconclusive results are not listed. Active and inactive are the calls of the source. Rule for the calls, unless noted: active = hit-call score of the fitted dose curve at least 0.9, where 1 is the maximum; inactive = score below 0.9.

The target in one assay is Nucleoli Translocation, AR (gene 367) (UniProt P10275). Put plainly: UPITT_HCI_U2OS_AR_TIF2_Nucleoli_Agonist: University of Pittsburgh U2OS Androgen Receptor-Transcriptional Intermediary Factor 2 (AR-TIF2) Agonism High Content Imaging Assay for Nucleoli Translocation (AID 2283998; active = hit-call score of the fitted dose curve at least 0.9, where 1 is the maximum).
Nucleoli Translocation, AR (gene 367), sequence (P10275 whole entry, looked up): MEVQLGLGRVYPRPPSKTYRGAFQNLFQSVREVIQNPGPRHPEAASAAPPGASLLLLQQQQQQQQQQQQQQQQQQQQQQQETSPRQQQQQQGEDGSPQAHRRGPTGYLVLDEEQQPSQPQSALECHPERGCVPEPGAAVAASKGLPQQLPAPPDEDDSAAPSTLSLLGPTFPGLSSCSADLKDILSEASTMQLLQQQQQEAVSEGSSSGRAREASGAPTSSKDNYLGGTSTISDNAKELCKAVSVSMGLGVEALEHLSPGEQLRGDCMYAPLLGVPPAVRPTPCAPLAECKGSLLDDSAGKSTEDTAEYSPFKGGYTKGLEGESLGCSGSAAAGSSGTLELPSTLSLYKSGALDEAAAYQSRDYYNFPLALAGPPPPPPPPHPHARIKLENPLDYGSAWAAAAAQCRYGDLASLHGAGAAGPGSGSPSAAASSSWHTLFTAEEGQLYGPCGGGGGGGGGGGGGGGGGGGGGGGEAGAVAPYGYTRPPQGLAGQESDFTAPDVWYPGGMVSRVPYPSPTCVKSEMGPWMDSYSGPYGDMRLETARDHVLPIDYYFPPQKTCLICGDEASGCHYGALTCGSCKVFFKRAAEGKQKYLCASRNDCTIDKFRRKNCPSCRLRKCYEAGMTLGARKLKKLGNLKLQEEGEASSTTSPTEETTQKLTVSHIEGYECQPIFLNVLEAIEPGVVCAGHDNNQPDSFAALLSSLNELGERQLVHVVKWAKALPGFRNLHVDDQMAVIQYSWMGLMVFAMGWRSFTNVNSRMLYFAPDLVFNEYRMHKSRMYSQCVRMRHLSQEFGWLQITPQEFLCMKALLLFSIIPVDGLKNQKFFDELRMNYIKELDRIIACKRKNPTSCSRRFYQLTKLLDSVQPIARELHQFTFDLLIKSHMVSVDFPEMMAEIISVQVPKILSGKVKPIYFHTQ
Conditions: not given
The essentials: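 Readout is red (AR-RFP) fluorescence localized to nucleoli, measured by high-content imaging and analysed for increase relative to DMSO. Compound series spanned 0.195 to 50 uM final in 0.5% DMSO.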
As for `CCNc1nc(Cl)nc(NC(C)(C)C)n1`, the outcome was inactive.
On to `CCCCCCCc1ccc(O)cc1`, for which the AC50 (as a rule, the concentration at which the activity in the assay is half-maximal) is 19.2 µM (active).
Turning to `ClC(Cl)=C(c1ccc(Cl)cc1)c1ccccc1Cl`, the compound was called inactive.
On to `CCN(CC)c1ccccc1`, for which the result was inactive.
Turning to `O=P(OCC(Br)CBr)(OCC(Br)CBr)OCC(Br)CBr` (stereo unspecified), the result was inactive.
Turning to `[N-]=[N+]=[N-]`, the call was inactive.
For the compound `CO/N=C(/C(=O)OC)c1ccccc1COc1ccccc1C`, the call was inactive.
Take `ClC1=C(Cl)C2(Cl)C3C(Cl)C(Cl)CC3C1(Cl)C2(Cl)Cl` (stereo unspecified): the compound was called inactive.
As for `CCCCN(CC)C(=O)SCCC`, the call was inactive.
On the same count and under the same terms, the value for `CCCCC(CC)COP(=O)(Oc1ccccc1)Oc1ccccc1` (stereo unspecified) was “inactive”; that for `CC(C)(C)N(NC(=O)c1ccc(Cl)cc1)C(=O)c1ccccc1` was “inactive”.
Regarding `CC1(C)CN=C(NN=C(/C=C/c2ccc(C(F)(F)F)cc2)/C=C/c2ccc(C(F)(F)F)cc2)NC1`, the result was inactive.

The target in a further assay is Ratio of Nucleoli Translocation and Cytoplasm, AR (gene 367) (UniProt P10275). Put plainly: UPITT_HCI_U2OS_AR_TIF2_Nucleoli_Cytoplasm_Ratio_Antagonist: University of Pittsburgh U2OS Androgen Receptor-Transcriptional Intermediary Factor 2 (AR-TIF2) Antagonism High Content Imaging Assay for Ratio of Nucleoli Translocation and Cytoplasm (AID 2283999; active = hit-call score of the fitted dose curve at least 0.9, where 1 is the maximum;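 note: antagonists lower the DHT-driven ratio of nucleolar to cytoplasmic red signal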).
Ratio of Nucleoli Translocation and Cytoplasm, AR (gene 367), sequence (P10275 whole entry, looked up): as above
Conditions: not given
The method in brief: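 Compounds were added to U2OS cells carrying red-fluorescent AR and green-fluorescent TIF2, first at 20 uM, with hits confirmed in triplicate and titrated from 0.195 to 50 uM. Nucleolar versus cytoplasmic AR-RFP fluorescence was then quantified by imaging, with analysis relative to DHT.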
For `CCCCCCCc1ccc(O)cc1`, the AC50 was 79.6 µM (active).
As for `ClC(Cl)=C(c1ccc(Cl)cc1)c1ccccc1Cl`, the outcome was inactive.
Turning to `c1cc2c3c(cccc3c1)CC2`, the result was inactive.
In the case of `O=P(OCC(Br)CBr)(OCC(Br)CBr)OCC(Br)CBr` (stereo unspecified), the result was inactive.
For the compound `[N-]=[N+]=[N-]`, the result was inactive.
As to `CO/N=C(/C(=O)OC)c1ccccc1COc1ccccc1C`, the outcome was inactive.
Turning to `ClC1=C(Cl)C2(Cl)C3C(Cl)C(Cl)CC3C1(Cl)C2(Cl)Cl` (stereo unspecified), the outcome was inactive.
For `CCCCN(CC)C(=O)SCCC`, the result was inactive.
The same measure, in the same setting: as for `CCCCC(CC)COP(=O)(Oc1ccccc1)Oc1ccccc1` (stereo unspecified), the entry is “inactive”; as for `CC(C)(C)N(NC(=O)c1ccc(Cl)cc1)C(=O)c1ccccc1`, “inactive”.
As to `CC1(C)CN=C(NN=C(/C=C/c2ccc(C(F)(F)F)cc2)/C=C/c2ccc(C(F)(F)F)cc2)NC1`, the result was inactive.

Test system in another assay: not listed separately
The assay can be described thus: CCTE_Simmons_MITO_basal_resp_rate: CCTE's HepG2 Seahorse XF Respirometric Screening Assay at Basal Respiratory State, Simmons Lab (AID 2284001). The following applies: actives raise or lower the signal. The method in brief: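 Basal-phase OCR of HepG2 cells on a Seahorse XF96, analysed by bidirectional fit relative to DMSO vehicle; chemicals at 7 concentrations, 125 nM–100 uM final; three biological replicates; fenpyroximate and 2,4-dinitrophenol positive controls.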
Consider `CC(C)(C)c1ccc(O)cc1`, for which the AC50 was 37.2 µM (active).
Regarding `CCOP(=S)(OCC)SCSCC`, the result was inactive.
For `CCCCCCCc1ccc(O)cc1`, the AC50 is 40.4 µM (active).
Consider `CCC(C)(C)c1ccc(O)cc1`, for which the AC50 was 49.9 µM (active).
`Cc1ccc(N)cc1N`: the outcome was inactive.
In the case of `[N-]=[N+]=[N-]`, the compound was classed as inactive.
`ClC(Cl)(Cl)c1ccccc1`: the compound was classed as inactive.

Test system in a further assay: not listed separately
Put plainly: CCTE_Simmons_MITO_max_resp_rate: CCTE's HepG2 Seahorse XF Respirometric Screening Assay at Maximal Respiratory State [uncoupled], Simmons Lab (AID 2284002). The settings on record: actives raise or lower the signal. As to the method: CCTE_Simmons_MITO is cell-based, respirometric assay using HepG2 cells and a Seahorse XF Analyzer to measure oxygen consumption rates over four temporal phases spanning a total of 72 minutes: pre-injection (pre-treatment), basal (following test compound injection), maximal (following FCCP uncoupler injection), and inhibited (following rotenone/antimycin A injection)CCTE_Simmons_MITO_max_resp_rate is one of 4 assay components calculated from the CCTE_Simmons_MITO assay. It is designed to make measurements of maximal respiration using a form of respirometric reporter, as detected with […] signals by Seahorse XF96 technology. Data from the assay component CCTE_Simmons_MITO_max_resp_rate was analyzed at the endpoint, CCTE_Simmons_MITO_max_resp_rate_OCR, with bidirectional fitting relative to DMSO as the negative control and baseline of activity. Using a type of respirometric reporter, measures of maximal respiration for gain or loss-of-signal activity can be used to understand cellular oxygen consumption as it relates to cellular respiration. To generalize the intended target to other relatable targets, this assay endpoint is annotated to the mitochondria intended target family, where the subfamily is respiration.
Test chemicals were administered as a titrated series of 7 concentrations from 125 nM up to 100 uM [final] prior to kinetic endpoint detection at 6 minute intervals [3 min mix followed by 3 minutes measure] for 72 minutes. Three biological replicates of technical singles were run for every chemical concentration tested. Dimethylsulfoxide [DMSO] was used as the vehicle control. The electron transport chain inhibitor fenpyroximate was used as the positive control for decreased basal respiration and was administered as a titrated series of 6 concentrations from 250 nM up to 2.75 uM [final] with technical triplicates for the top concentration only. The uncoupler 2,4-dintirophenol was used as the positive control for increased basal respiration and was administered as a titrated series of 6 concentrations from 938 nM up to 40 uM [final] with technical triplicates for the top concentration only. A Seahorse XF Analzyer is required to measure the response.
Turning to `CC(C)(C)c1ccc(O)cc1`, the outcome was inactive.
As for `CCOP(=S)(OCC)SCSCC`, the AC50 was 50 µM (active).
On to `CCCCCCCc1ccc(O)cc1`, for which the AC50 was 27.6 µM (active).
As to `CCC(C)(C)c1ccc(O)cc1`, the AC50 was 42.5 µM (active).
Take `Cc1ccc(N)cc1N`: the call was inactive.
Regarding `[N-]=[N+]=[N-]`, the AC50 was 50 µM (active).
Consider `ClC(Cl)(Cl)c1ccccc1`, for which the outcome was inactive.

Test system in another assay: not listed separately
The assay can be described thus: CCTE_Simmons_MITO_inhib_resp_rate: CCTE's HepG2 Seahorse XF Respirometric Screening Assay at Inhibited Respiratory State [full ETC block], Simmons Lab (AID 2284006). The settings on record: actives raise or lower the signal. The method in brief: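 Seahorse respirometry, HepG2, 72 min total, 6-min mix/measure cycles. Cpd 125 nM–100 uM final ×7, n=3 biological. Sequential FCCP, rotenone/antimycin A; inhibited-respiration OCR, bidirectional fit vs DMSO.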
For the compound `CC(C)(C)c1ccc(O)cc1`, the compound was called inactive.
Still for that read-out and setting: the value for `CCOP(=S)(OCC)SCSCC` was “inactive”.
As to `CCCCCCCc1ccc(O)cc1`, the call was inactive.
On to `CCC(C)(C)c1ccc(O)cc1`, for which the result was inactive.
Regarding `Cc1ccc(N)cc1N`, the result was inactive.
For the compound `[N-]=[N+]=[N-]`, the compound was called inactive.
As for `ClC(Cl)(Cl)c1ccccc1`, the call was inactive.

Test system in another assay: not listed separately
The assay can be described thus: CCTE_Simmons_MITO_viability: CellTiter-Glo Viability Assessment for CCTE's HepG2 Seahorse XF Respirometric Screening Assay [post-hoc], Simmons Lab (AID 2284007; active = hit-call score of the fitted dose curve at least 0.9, where 1 is the maximum).
Conditions: not given
The essentials: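 Cytotoxicity readout: ATP quantitation via luciferase in HepG2 cells treated 90 min with seven titrated concentrations (125 nM to 100 uM, final). Curves fitted relative to DMSO negative control, three biological replicates per concentration.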
`CC(C)(C)c1ccc(O)cc1`: the result was inactive.
Consider `CCOP(=S)(OCC)SCSCC`, for which the call was inactive.
As for `ClC(Cl)(Cl)c1ccccc1`, the outcome was inactive.

Test system in the next assay: not listed separately
Put plainly: CCTE_Shafer_MEA_acute_spike_number: CCTE's Neural Acute Assay for Total Number of Spikes, Shafer Lab (AID 2284008).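 For AC50: curve fitted for decrease in spike count so AC50 reflects inhibitors.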
Conditions: not given
The method in brief: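 Read-out is the total spike count over 40 min, expressed as percent change from each well's own pre-treatment baseline and fitted in the loss direction against DMSO. Rat cortical neurons were exposed at 0.03-40 uM on DIV 13 or 15.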
In the case of `CCOc1ccc(C(C)(C)COCc2cccc(Oc3ccccc3)c2)cc1`, the result was inactive.
For `CCC(C)(C)c1ccc(O)cc1`, the concentration at half-maximal activity (AC50) was 0.186 µM (active).
Turning to `Cc1ccc(N)cc1N`, the result was inactive.
Same read-out and setting: the value for `COP(=O)(CCC(=O)NCO)OC` was “inactive”; that for `CC(Cl)(Cl)C(=O)O` was “inactive”.
Same read-out and setting: the value for `COCCOCCO` was “inactive”.
As to `CC(C)(C)c1ccccc1OP(=O)(Oc1ccccc1)Oc1ccccc1`, the AC50 was 1.33 µM (active).
As for `[N-]=[N+]=[N-]`, the compound was classed as inactive.
Take `O=C(O)C1C(C(=O)O)C2(Cl)C(Cl)=C(Cl)C1(Cl)C2(Cl)Cl` (stereo unspecified): the compound was classed as inactive.
In the case of `ClC(Cl)(Cl)c1ccccc1`, the result was inactive.
In the case of `ClC1=C(Cl)C2(Cl)C3C(Cl)C(Cl)CC3C1(Cl)C2(Cl)Cl` (stereo unspecified), the compound was called inactive.
As for `CCCCC(CC)COP(=O)(Oc1ccccc1)Oc1ccccc1` (stereo unspecified), the AC50 is 15 µM (active).
Same read-out and setting: the value for `CCOP(=S)(Oc1ccc([N+](=O)[O-])cc1)c1ccccc1` (stereo unspecified) was 24.9 µM (active).
For `CCC1(c2ccccc2)C(=O)N=C(O)NC1=O` (stereo unspecified), the call was inactive.
As for `Nc1ccc2ccccc2c1`, the AC50 was 0.109 µM (active).
Regarding `c1ccc2c(c1)Nc1ccccc1S2`, the AC50 is 4.42 µM (active).

Test system in the next assay: not listed separately
The assay can be described thus: CCTE_Harrill_HTTr_Viability_MCF7: CCTE's 6-hour Cell Viability Assessment for the High-Throughput Transcriptomics (HTTr) Platform, in MCF-7 cells cultured in DMEM + 10% fetal bovine serum, Harrill Lab (AID 2284010).
Conditions: not given
The method in brief:
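Read-out is propidium iodide gain of signal by high-content imaging, reflecting membrane integrity loss. Measurements are taken 6 h after dosing, eight concentrations per chemical, with DMSO serving as baseline for bidirectional curve fitting.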
`CC(C)(C)c1ccc(O)cc1`: the outcome was inactive.
For the compound `CCOP(=S)(OCC)SCSCC`, the outcome was inactive.
Still for that read-out and setting: the value for `c1ccc(OP(Oc2ccccc2)Oc2ccccc2)cc1` was “inactive”; that for `CCNc1nc(Cl)nc(NC(C)(C)C)n1` was “inactive”; that for `CCCCCCCc1ccc(O)cc1` was “inactive”.
Still for that read-out and setting: the value for `CN(C)C(=O)Cl` was “inactive”; that for `Cc1ccc2c(c1N)C(=O)c1ccccc1C2=O` was “inactive”; that for `Clc1ccc(Oc2ccccc2)cc1` was “inactive”.
As to `CCOc1ccc(C(C)(C)COCc2cccc(Oc3ccccc3)c2)cc1`, the result was inactive.
For the compound `FC(F)(F)c1ccc(Cl)cc1`, the outcome was inactive.
On to `Cc1ccc(N)cc1N`, for which the result was inactive.
For `ClC(Cl)=C(c1ccc(Cl)cc1)c1ccccc1Cl`, the outcome was inactive.
Turning to `CC(Cl)(Cl)C(=O)O`, the outcome was inactive.
For the compound `c1cc2c3c(cccc3c1)CC2`, the outcome was inactive.
Same read-out and setting: as for `COCCOCCO`, the entry is “inactive”; as for `Nc1ccc(Sc2ccc(N)cc2)cc1`, “inactive”; as for `CCN(CC)c1ccccc1`, “inactive”.
In the case of `CCOP(=S)(OCC)SCSc1ccc(Cl)cc1`, the result was inactive.
With `O=P(OCC(Br)CBr)(OCC(Br)CBr)OCC(Br)CBr` (stereo unspecified), the outcome was inactive.
As for `[N-]=[N+]=[N-]`, the outcome was inactive.
On to `CO/N=C(/C(=O)OC)c1ccccc1COc1ccccc1C`, for which the outcome was inactive.
On to `O=S(=O)(c1ccc(O)cc1)c1ccc(O)cc1`, for which the outcome was inactive.
For the compound `O=C(O)C1C(C(=O)O)C2(Cl)C(Cl)=C(Cl)C1(Cl)C2(Cl)Cl` (stereo unspecified), the result was inactive.
Still for that read-out and setting: the value for `ClC(Cl)(Cl)c1ccccc1` was “inactive”; that for `ClC1=C(Cl)C2(Cl)C3C(Cl)C(Cl)CC3C1(Cl)C2(Cl)Cl` (stereo unspecified) was “inactive”.
On the same count and under the same terms, the value for `CCCCN(CC)C(=O)SCCC` was “inactive”.
Still for that read-out and setting: as for `CCCCC(CC)COP(=O)(Oc1ccccc1)Oc1ccccc1` (stereo unspecified), the entry is “inactive”; as for `CCOP(=S)(Oc1ccc([N+](=O)[O-])cc1)c1ccccc1` (stereo unspecified), “inactive”.
On to `CCC1(c2ccccc2)C(=O)N=C(O)NC1=O` (stereo unspecified), for which the result was inactive.
As for `Nc1ccc2ccccc2c1`, the result was inactive.
For `CC(C)(C)N(NC(=O)c1ccc(Cl)cc1)C(=O)c1ccccc1`, the result was inactive.
For `CC1(C)CN=C(NN=C(/C=C/c2ccc(C(F)(F)F)cc2)/C=C/c2ccc(C(F)(F)F)cc2)NC1`, the result was inactive.
On the same count and under the same terms, the value for `c1ccc2c(c1)Nc1ccccc1S2` was “inactive”.

(Values after PubChem BioAssay (EPA / NIEHS).)
